The values that follow come from PubChem BioAssay.

Assay [1] in a line: yeast TOR pathway RPL19A-GFP modulators, primary screen, cell-based, S. cerevisiae, multiplex flow cytometry (AID 1862; in the data active = percent of DMSO control GFP below about 86%;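 note: lower values mimic rapamycin by blocking the RPL19A rise seen in DMSO cells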). The conditions noted are these: S. cerevisiae RPL19A-GFP strain, flow cytometry fluorescence, 3 h; at 10 µM; stronger effect = lower value. On the technique in general: A flow cytometer gives signals particle by particle.
Assay [2] can be described thus: modulators of MEP2-GFP levels in yeast, primary screen, S. cerevisiae, multiplex flow cytometry (AID 1867;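 active = GFP response, as percent of the DMSO control, above the screen-wide mean plus 3 SD, about 139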;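 note: median GFP channel fluorescence of barcode-gated MEP2-GFP cells measured by flow cytometry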). The conditions noted are these: S. cerevisiae MEP2-GFP strain, 3 h, at 10 µM, stronger effect = higher value, 100% means same as DMSO wells.
A short description of assay [3]: modulators of CIT2-GFP expression in yeast, primary screen, S. cerevisiae, GFP fusion, multiplex flow cytometry (AID 1870;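 active = percent response above a set limit, the screen-wide mean plus 3 SD, cut at about 130% in these data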;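 note: barcoded CIT2-GFP strain pooled with four other GFP strains with rapamycin as positive control; median GFP fluorescence per well over plate mean of DMSO wells so 100% = DMSO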). The conditions noted are these: 3 h, at 10 µM, stronger effect = higher value.
Assay [4] is described as follows: modulators of LAP4-GFP expression in yeast, primary screen, S. cerevisiae, multiplex flow cytometry (AID 1873;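 active = GFP signal, as percent of the solvent control, above the screen mean plus 3 SD, about 149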). The conditions noted are these: 3 h, at 10 µM, stronger effect = higher value.
Assay [5] in a line: modulators of AGP1-GFP expression in yeast TOR pathway, primary screen, cell-based, multiplex flow cytometry, S. cerevisiae (AID 1887;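 active = GFP signal above the screen-wide mean plus 3 SD, that is over about 124.5% of the solvent control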;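 note: AGP1-GFP fusion strain of S. cerevisiae within a five-strain barcoded multiplex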). The following applies: 3 h, at 10 µM, stronger effect = higher value.
Assay [6] is described as follows: inhibitors of CD8+ T cell-vesicle binding, pilot screen, LFA-1/ICAM-1 modulator project, MLPCN validation set, flow cytometry (AID 2523;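 active = response below a set limit, under 55% cells CD8-positive and vesicle-bound, and CD8 cells' 90th-percentile brightness under 279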;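 for vesicle binding response: mean PE anti-B7-1 fluorescence of CD8+ cells relative to row control; 100% = QL9-loaded vesicles with DMSO vehicle in the same plate row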). The following applies: 2C mouse CD8+ T cells, at 7 µM, stronger effect = lower value; double positive events: measured here: CD8+/vesicle+ event percentage.
For assay [7], the target named is Integrin beta-1 (Homo sapiens) + Integrin alpha-4 (Homo sapiens) (UniProt P13612+P05556). Put plainly: inhibition of HUTS-21 binding to VLA-4, pilot screen, VLA-4 allosteric modulator project, U937 cells, HUTS-21 mAb, flow cytometry, validation set (AID 2674;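 active = inhibition above 50%, about 3 SD of the validation set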;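 note: antibody binding induced by the VLA-4 ligand LDV present at three times its Kd; 0% = LDV ligand with antibody and no compound and 100% = antibody without LDV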). The following applies: HUTS-21 LIBS mAb binding, at 6.7 µM, stronger effect = higher value, binding induced by LDV ligand.
Chain of Integrin beta-1 (Homo sapiens) + Integrin alpha-4 (Homo sapiens) (P05556 whole entry, looked up): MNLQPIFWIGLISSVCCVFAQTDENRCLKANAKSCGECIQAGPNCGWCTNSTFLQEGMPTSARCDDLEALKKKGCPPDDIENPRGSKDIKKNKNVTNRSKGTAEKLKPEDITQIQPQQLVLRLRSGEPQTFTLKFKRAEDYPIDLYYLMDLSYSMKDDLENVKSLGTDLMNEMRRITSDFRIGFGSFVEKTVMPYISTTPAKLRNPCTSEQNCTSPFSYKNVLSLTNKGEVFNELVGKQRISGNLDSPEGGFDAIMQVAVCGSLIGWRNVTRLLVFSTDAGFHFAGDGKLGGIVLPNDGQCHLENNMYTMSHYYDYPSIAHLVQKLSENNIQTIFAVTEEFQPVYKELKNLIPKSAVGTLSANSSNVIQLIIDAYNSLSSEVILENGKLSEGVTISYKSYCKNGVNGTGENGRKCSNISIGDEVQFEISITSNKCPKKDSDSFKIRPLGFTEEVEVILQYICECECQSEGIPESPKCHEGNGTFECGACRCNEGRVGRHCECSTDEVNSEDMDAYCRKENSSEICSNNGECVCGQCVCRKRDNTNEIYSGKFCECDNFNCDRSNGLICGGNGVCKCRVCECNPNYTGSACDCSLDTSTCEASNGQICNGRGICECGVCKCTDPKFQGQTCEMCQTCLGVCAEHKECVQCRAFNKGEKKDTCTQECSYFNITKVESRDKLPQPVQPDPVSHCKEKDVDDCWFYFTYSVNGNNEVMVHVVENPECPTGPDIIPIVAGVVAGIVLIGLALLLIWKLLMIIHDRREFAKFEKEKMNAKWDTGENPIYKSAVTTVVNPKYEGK
Chain of Integrin beta-1 (Homo sapiens) + Integrin alpha-4 (Homo sapiens) (P13612 whole entry, looked up): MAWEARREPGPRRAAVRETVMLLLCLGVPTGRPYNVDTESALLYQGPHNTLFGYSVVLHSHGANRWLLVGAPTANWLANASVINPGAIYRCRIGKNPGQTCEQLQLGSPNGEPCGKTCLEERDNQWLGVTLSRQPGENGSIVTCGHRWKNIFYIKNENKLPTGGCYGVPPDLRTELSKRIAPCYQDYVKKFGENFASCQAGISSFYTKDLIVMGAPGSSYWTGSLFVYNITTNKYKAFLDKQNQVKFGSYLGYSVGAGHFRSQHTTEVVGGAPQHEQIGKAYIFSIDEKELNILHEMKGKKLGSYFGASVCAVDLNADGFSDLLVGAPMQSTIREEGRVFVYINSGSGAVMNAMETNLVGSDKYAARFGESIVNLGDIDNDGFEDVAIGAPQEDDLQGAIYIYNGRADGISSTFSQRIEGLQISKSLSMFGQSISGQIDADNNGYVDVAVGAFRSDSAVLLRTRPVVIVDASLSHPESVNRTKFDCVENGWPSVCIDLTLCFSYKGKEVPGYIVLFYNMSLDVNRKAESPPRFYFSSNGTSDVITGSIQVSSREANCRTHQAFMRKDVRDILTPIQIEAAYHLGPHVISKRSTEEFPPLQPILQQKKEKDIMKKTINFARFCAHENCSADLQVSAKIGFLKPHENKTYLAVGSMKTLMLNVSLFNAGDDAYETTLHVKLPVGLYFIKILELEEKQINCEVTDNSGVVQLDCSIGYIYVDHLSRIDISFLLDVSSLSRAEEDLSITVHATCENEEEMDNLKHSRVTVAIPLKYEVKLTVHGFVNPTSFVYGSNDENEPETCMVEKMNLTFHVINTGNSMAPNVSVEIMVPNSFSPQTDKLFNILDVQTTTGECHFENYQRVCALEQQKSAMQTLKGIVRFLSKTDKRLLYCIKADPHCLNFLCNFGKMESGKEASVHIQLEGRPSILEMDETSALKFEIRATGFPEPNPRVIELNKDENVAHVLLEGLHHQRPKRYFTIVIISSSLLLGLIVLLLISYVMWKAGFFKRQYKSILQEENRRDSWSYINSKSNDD

Assay [8] can be described thus: superoxide lowering in aged yeast cells, pilot screen, validation compound set (AID 2706;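 active = superoxide response below 65% of plate, a cut near 3 SD across the whole screen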;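 note: yeast exposed to compound for one week at 30 degrees C before staining; 100% = mean of all compound wells on the same plate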). The following applies: S. cerevisiae aging, superoxide DHE fluorescence; at 10 µM; stronger effect = lower value.
Assay [9] concerns the target Beta-adrenergic receptor kinase 1 (Homo sapiens) (UniProt P25098). As to the kind of experiment: GRK2 binders displacing RNA aptamer, biochemical, validation, human GRK2, bead flow cytometry (AID 488806;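 active = aptamer binding inhibition above 30%, about 3 SD of noise from non-fluorescent compounds; inactive = inhibition at or below 30%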). The following applies: bead-bound GRK2, FAM-aptamer displacement, at 10 µM, stronger effect = higher value.
Assay [10] addresses Beta-2 adrenergic receptor (Homo sapiens) (UniProt P07550). As to the kind of experiment: beta2AR agonists driving receptor internalization, pilot screen, cell-based, FAP fluorogen, flow cytometry, validation set (AID 504459).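 Note: agonist-driven loss of surface beta2AR via internalization measured by FAP dye flow cytometry.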 The conditions noted are these: Am2.2-beta2AR cells, FAP surface receptor flow cytometry; at 10 µM; stronger effect = higher value.
Assay [11] addresses AP-2 complex subunit beta (Homo sapiens) (UniProt P63010). Put plainly: inhibitors of arrestin peptide binding to AP2, pilot screen, biochemical, validation set, GST-AP2 beads, flow cytometry (AID 504541;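 active = inhibition above 54%, about 3 SD of non-fluorescent compounds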;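 note: AP2 carries R879A mutation and is captured from E. coli lysate; bead-bound FITC arrestin peptide fluorescence measuring arrestin peptide binding to AP2; 0% = DMSO wells and 100% = excess unlabeled arrestin peptide control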). The conditions noted are these: FITC arrestin peptide, at 10 µM, stronger effect = higher value, AP2 beta2 appendage fragment, R879A mutant.
Assay [12] can be described thus: yeast V-ATPase proton transport modulators, S. cerevisiae, pHLuorin, HTS validation (AID 504600; in the data active = response above about 15%;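 note: plate controls were DMSO for no effect and reference compound for full effect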). The following applies: S. cerevisiae pHLuorin cytosolic pH, at 10 µM, stronger effect = higher value.
Assay [13] relates to anti-desmoglein-3 scFv antibody binding to human DSG3. As to the kind of experiment: inhibitors of anti-DSG3 scFv binding to DSG3, pilot screen, biochemical, validation compound set, bead-based, flow cytometry (AID 588368;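 active = binding below the plate cutoff, the plate median minus 3 SD, with a reading above zero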;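 note: signal is the median channel fluorescence of bead-bound GFP antibody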). The following applies: Protein G beads, DSG3-Fc, scFv-GFP binding, at 10 µM, stronger effect = lower value.
Assay [14] is described as follows: inhibitors of fungal efflux pumps CDR1, CDR2, MDR1, pilot screen, validation compound set, multiplex, phenotypic (AID 588506;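 active = efflux inhibition above 0.42, the validation set average plus 4 SD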;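 note: Nile Red retained in cells so higher fluorescence means more efflux inhibition; 0 = negative control wells and 1 = enniatin B 25 µM full block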). The following applies: S. cerevisiae pump-expressing triplex, Nile Red efflux flow cytometry; at 10 µM; stronger effect = higher value; the pumps come from Candida albicans.
Assay [15] addresses ATP-binding cassette sub-family B member 6 (Homo sapiens) (UniProt Q9NP58). As to the kind of experiment: ABCB6 transporter inhibitors, pilot screen, K562-ABCB6 cells, flow cytometry, validation set (AID 588550;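 active = inhibition above the screen-wide mean plus 3 SD, about 51%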;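 note: 0% = DMSO wells and 100% = benzethonium chloride 70 µM positive control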). The conditions noted are these: K562-ABCB6 porphyrin accumulation, 1 h, at 10 µM, stronger effect = higher value.
Assay [16] in a line: promoters of myeloid differentiation in arrested cells, primary screen, cell-based, GFP/MAC1 double positive, flow cytometry, validation set (AID 588685;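 active = differentiation response of at least 50%, scaled between solvent and reference control, from cells with both markers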;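 note: compound exposure lasts four days before antibody staining and flow analysis; 0% = DMSO wells and 100% = 5 µM fulvestrant positive control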). The conditions noted are these: ER-HoxA9 marrow cells, stronger effect = higher value, normalized: vehicle 0, fulvestrant 100.

Each structure is given as a SMILES string. Inconclusive results are not listed. Activity calls are given as the source filed them.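 Rule for the calls, unless noted: active = percent response above 42, roughly 3 SD of non-fluorescent test compounds; inactive = the rest.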

Chain of ATP-binding cassette sub-family B member 6 (Homo sapiens) (Q9NP58 whole entry, looked up): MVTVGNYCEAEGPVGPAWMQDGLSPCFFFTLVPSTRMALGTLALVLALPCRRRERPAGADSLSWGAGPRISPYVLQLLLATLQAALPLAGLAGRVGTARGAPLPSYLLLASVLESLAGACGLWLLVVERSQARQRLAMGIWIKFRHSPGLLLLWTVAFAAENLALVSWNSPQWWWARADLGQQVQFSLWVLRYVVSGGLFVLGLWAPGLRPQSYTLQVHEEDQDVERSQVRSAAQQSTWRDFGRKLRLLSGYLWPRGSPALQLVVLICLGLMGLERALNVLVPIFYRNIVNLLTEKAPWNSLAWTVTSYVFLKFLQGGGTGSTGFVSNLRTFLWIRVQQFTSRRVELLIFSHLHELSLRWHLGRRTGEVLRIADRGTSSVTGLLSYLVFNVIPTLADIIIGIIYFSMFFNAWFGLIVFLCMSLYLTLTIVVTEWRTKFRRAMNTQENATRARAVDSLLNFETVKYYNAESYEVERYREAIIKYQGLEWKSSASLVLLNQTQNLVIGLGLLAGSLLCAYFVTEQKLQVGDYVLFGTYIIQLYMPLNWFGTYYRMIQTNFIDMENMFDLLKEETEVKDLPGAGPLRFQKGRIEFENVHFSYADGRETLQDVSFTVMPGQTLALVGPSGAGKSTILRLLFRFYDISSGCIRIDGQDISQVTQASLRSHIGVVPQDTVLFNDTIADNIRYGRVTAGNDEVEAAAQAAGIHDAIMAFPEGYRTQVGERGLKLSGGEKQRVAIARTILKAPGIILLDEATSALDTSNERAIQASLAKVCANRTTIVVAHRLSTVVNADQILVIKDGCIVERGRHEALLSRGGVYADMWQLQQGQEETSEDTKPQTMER
Chain of AP-2 complex subunit beta (Homo sapiens) (P63010 whole entry, looked up, the tested form may be a part, one chain of several): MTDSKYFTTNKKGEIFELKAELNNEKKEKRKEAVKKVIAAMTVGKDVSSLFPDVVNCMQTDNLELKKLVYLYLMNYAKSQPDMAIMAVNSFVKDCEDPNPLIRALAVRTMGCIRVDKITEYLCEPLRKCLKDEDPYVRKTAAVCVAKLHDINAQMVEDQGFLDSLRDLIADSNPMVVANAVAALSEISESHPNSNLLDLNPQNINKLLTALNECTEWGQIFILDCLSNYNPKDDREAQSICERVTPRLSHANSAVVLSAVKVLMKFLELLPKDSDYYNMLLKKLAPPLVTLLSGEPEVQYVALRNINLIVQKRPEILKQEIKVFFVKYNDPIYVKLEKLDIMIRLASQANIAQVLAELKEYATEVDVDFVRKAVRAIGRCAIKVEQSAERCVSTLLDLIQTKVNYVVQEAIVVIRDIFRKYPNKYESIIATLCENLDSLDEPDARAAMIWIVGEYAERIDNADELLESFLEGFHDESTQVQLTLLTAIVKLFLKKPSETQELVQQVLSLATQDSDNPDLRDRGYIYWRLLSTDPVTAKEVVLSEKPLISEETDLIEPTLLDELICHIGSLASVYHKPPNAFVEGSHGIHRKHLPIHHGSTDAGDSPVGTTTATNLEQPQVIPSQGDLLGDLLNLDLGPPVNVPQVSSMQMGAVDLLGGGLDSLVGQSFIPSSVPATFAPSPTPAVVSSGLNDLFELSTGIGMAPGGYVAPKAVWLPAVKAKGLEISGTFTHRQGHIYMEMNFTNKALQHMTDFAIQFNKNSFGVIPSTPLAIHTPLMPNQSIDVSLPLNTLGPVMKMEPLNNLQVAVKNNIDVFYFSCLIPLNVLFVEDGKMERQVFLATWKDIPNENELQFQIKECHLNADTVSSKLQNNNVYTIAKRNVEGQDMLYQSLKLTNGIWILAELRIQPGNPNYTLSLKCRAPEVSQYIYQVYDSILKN
Chain of Beta-2 adrenergic receptor (Homo sapiens) (P07550 whole entry, looked up): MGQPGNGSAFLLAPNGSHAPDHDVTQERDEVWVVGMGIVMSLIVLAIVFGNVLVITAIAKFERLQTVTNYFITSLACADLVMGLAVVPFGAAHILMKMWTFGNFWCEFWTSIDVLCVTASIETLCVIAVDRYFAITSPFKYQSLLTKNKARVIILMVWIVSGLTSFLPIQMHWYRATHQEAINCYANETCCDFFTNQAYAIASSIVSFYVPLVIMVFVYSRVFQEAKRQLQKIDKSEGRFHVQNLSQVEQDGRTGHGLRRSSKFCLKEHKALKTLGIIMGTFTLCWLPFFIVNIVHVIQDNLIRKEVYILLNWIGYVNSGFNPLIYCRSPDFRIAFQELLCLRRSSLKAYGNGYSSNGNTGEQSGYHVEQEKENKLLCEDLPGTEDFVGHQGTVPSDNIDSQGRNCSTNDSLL
Chain of Beta-adrenergic receptor kinase 1 (Homo sapiens) (P25098 whole entry, looked up): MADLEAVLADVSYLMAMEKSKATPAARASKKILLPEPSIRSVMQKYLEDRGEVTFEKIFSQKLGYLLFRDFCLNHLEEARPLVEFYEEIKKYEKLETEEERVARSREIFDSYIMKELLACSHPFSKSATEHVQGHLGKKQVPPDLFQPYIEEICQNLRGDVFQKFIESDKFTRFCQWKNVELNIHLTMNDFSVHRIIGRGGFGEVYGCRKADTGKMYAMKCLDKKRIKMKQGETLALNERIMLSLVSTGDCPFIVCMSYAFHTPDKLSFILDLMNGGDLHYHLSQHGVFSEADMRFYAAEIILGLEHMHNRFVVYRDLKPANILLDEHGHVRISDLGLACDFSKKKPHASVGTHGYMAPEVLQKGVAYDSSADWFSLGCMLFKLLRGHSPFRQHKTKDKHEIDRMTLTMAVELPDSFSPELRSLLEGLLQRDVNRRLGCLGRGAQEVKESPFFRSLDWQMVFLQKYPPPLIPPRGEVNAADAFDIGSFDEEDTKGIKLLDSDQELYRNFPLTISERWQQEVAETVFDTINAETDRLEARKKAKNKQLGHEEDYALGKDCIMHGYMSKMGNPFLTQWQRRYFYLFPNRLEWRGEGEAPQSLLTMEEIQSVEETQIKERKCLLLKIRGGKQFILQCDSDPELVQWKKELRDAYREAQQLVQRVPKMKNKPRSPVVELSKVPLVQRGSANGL

By inhibition is commonly meant the relative decrease from the control value, in per cent. Regarding `C#CCN1C(=O)C(O)(c2c(C)[nH]c3ccccc23)c2ccccc21` (stereo not drawn), the percent of DMSO control GFP in assay [1] was 103% (inactive). The GFP response vs DMSO is 106% (inactive) in assay [2] and 103% (inactive) in assay [4]. In addition, the percent response of DMSO control in [3] is 96% (inactive). Also, the GFP response, % of DMSO in assay [5] was 100% (inactive). In assay [6], this compound returned a double positive events of 65%. Besides, in assay [6], the vesicle binding response is 220% (inactive). In addition, the inhibition in [7] is -0.31% (inactive); in [11], 2.17% (inactive); in [15] it was 3% (inactive). Further, the superoxide response (% of plate) in [8] is 96.9% (inactive). In addition, in [9], the aptamer binding inhibition was 3% (inactive). Moreover, the response is 1% (inactive) in [10] and -0.83% (inactive) in assay [12]. The binding (% of control) in assay [13] is 100% (inactive). Besides, the efflux inhibition (fraction of control) in assay [14] is -0.44 (inactive). Further, the differentiation response in assay [16] was 0% (inactive).
On to `CCn1cc(C(=O)O)c(=O)c2ccc(C)nc21`, for which the percent of DMSO control GFP in assay [1] was 99.5% (inactive). Moreover, the values for the GFP response vs DMSO in assay [2] and in [4] were 98.7% (inactive) and 93.7% (inactive), respectively. Further, in assay [3], the percent response of DMSO control is 92.4% (inactive). Also, the GFP response, % of DMSO in [5] was 106% (inactive). In assay [6], this compound displayed a double positive events of 55.9%. Besides, the vesicle binding response in assay [6] was 172% (inactive). Moreover, the values for the inhibition in assay [7], in assay [11] and in assay [15] were -15.8% (inactive), -4.75% (inactive) and -8% (inactive), respectively. For the same compound, in [8], the superoxide response (% of plate) was 99.5% (inactive). In addition, the aptamer binding inhibition in assay [9] was -1% (inactive). Besides, the response in assay [10] was 3.04% (inactive); in assay [12], -3.3% (inactive). Also, the binding (% of control) in [13] is 108% (inactive). In addition, the efflux inhibition (fraction of control) in [14] was 0.085 (inactive). Also, in [16], the differentiation response is -4.57% (inactive).
On to `CC(=O)C1=C(O)C(=O)OC1c1ccc(C)cc1` (stereo not drawn), for which the percent of DMSO control GFP in [1] was 97.1% (inactive). For the same compound, the GFP response vs DMSO in assay [2] is 119% (inactive); in assay [4] it was 132% (inactive). Besides, in [3], the percent response of DMSO control was 91% (inactive). Further, the GFP response, % of DMSO in assay [5] was 106% (inactive). For the same compound, in assay [6], the double positive events turned out to be 61%. The vesicle binding response in assay [6] is 147% (inactive). Besides, the inhibition in assay [7] is 17.3% (inactive); in [11], 21.9% (inactive); in assay [15], 7% (inactive). Also, the superoxide response (% of plate) in assay [8] was 103% (inactive). For the same compound, in assay [9], the aptamer binding inhibition was 2% (inactive). The response in assay [10] was -1.67% (inactive); in assay [12], -0.38% (inactive). The binding (% of control) in assay [13] is 101% (inactive). In assay [14], the efflux inhibition (fraction of control) was -0.06 (inactive). In assay [16], the differentiation response was 5.6% (inactive).
`CCc1nc(N)nc(N)c1-c1ccc(Cl)cc1`: in [1], the percent of DMSO control GFP is 92.2% (inactive). The results for the GFP response vs DMSO in assay [2] and in assay [4] were 112% (inactive) and 70.4% (inactive), respectively. Further, the percent response of DMSO control in [3] is 102% (inactive). Also, the GFP response, % of DMSO in assay [5] is 101% (inactive). In assay [6], this compound came in with a double positive events of 65.6%. In assay [6], the vesicle binding response is 209% (inactive). Besides, the figures for the inhibition in assay [7], in [11] and in assay [15] were 5.49% (inactive), 1.62% (inactive) and 10% (inactive), respectively. Also, the superoxide response (% of plate) in assay [8] was 87.5% (inactive). The aptamer binding inhibition in assay [9] was 0% (inactive). For the same compound, the response in assay [10] was -2.3% (inactive); in assay [12], 1.08% (inactive). Moreover, the binding (% of control) in [13] is 137% (inactive). Moreover, the efflux inhibition (fraction of control) in assay [14] was 0.23 (inactive). For the same compound, the differentiation response in assay [16] is -3.28% (inactive).
